According to PubChem BioAssay (NCATS):
Records with an inconclusive call do not appear. The source made the active and inactive calls. Calls follow the shape of the dose curve; as a rule, active = well fitted inhibition curve with a large enough effect; inconclusive = small, poorly fitted or top-dose-only effect; inactive = flat fitted curve, though single readings scatter.

The molecules below were run against Luciferin 4-monooxygenase (Photinus pyralis) (UniProt P08659) (assay: Biochemical firefly luciferase enzyme assay for NPC (AID 624030;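 also: purified P. pyralis luciferase at 10 nM with luciferin and ATP substrate; 0% = DMSO and -100% = full luciferase inhibition by PTC124 control; nearly all actives have a fitted effect of over 70% in size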)). Conditions: purified P. pyralis luciferase, luminescence, 5 min; series mostly up to 58.6 µM; activity change, negative = inhibition: at the top concentration.
Method in brief: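 Direct inhibition of firefly luciferase enzyme (10 nM final, 50 mM Tris Acetate) assessed by luminescence within 5 minutes. Percent activity scaled between DMSO and PTC124 positive control, with concentration-effect curves classified by fit quality and response.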

Luciferin 4-monooxygenase (Photinus pyralis), sequence (P08659 whole entry, looked up): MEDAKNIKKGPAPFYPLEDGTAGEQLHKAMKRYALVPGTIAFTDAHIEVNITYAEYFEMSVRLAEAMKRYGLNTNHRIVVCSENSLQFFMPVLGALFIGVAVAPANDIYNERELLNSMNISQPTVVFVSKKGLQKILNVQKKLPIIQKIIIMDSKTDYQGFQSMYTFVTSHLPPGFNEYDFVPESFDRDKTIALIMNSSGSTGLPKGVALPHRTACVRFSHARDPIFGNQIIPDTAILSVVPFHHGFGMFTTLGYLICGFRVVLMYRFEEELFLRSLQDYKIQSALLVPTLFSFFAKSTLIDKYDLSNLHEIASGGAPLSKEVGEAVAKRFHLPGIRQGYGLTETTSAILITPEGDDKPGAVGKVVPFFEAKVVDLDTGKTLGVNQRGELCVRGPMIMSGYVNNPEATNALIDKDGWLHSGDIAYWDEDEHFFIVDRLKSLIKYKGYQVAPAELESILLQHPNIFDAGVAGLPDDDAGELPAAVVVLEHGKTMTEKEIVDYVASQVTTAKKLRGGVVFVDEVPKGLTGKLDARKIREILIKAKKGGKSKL

SMILES	activity change, negative = inhibition
CCCCCCCCCCCCCCCC(=O)OC[C@@H](COP(=O)([O-])OCC[N+](C)(C)C)OC(=O)CCCCCCCCCCCCCCC	-0.9% (inactive)
O.O=C([O-])CC([S-])C(=O)[O-].[Au+].[Na+].[Na+] (stereo not drawn)	-0.384% (inactive)
COc1cc2[nH]c(C)c(CCN3CCN(c4ccccc4)CC3)c2cc1OC	-0.437% (inactive)
CC(CC(c1ccccc1)c1ccccc1)NC(C)(C)C (stereo not drawn)	6.3% (inactive)
CCCC(CCC)C(N)=O	-1.75% (inactive)
CCN(CC)c1ccc(N=Nc2ccc(S(=O)(=O)N(C)C)cc2)c(S(=O)(=O)NCC[n+]2ccccc2)c1	-7.09% (inactive)
CCCC1([C@H](O)C/C=C/[C@H]2[C@H](O)CC(=O)[C@@H]2CCCCCCC(=O)OC)CCC1	-0.823% (inactive)
CN[C@@H]1CCc2[nH]c3ccc(C(N)=O)cc3c2C1	-6.29% (inactive)
Cc1cc(-n2c(=O)[nH]c(=O)n(C)c2=O)ccc1Oc1ccc(S(=O)(=O)C(F)(F)F)cc1	-5.79% (inactive)
C[C@H]1C[C@@H]2[C@H]([C@@H](O)C[C@@]3(C)[C@H]2CC[C@]3(O)C(=O)COC(=O)CCC(=O)O)[C@@]2(C)C=CC(=O)C=C12	45.6% (inactive)
NCCCNCCCCNC(=O)C(O)NC(=O)CCCCCCN=C(N)N (stereo not drawn)	9.86% (inactive)
OC(CN1CCCCC1)c1cc(-c2ccccc2)on1 (stereo not drawn)	-8.42% (inactive)
O=P(O)(O)C(Sc1ccc(Cl)cc1)P(=O)(O)O	15.5% (inactive)
CS(=O)(=O)OCCCNCCCOS(C)(=O)=O	-0.291% (inactive)
O=P(O)(O)OC(CO)CO	0.614% (inactive)
O=[N+]([O-])c1ccc(Oc2ccc(N=C=S)cc2)cc1	-9.39% (inactive)
O=C(OCCO)c1ccccc1O	-1.06% (inactive)
CN1CCN(C2=Nc3ccccc3Cc3ccccc32)CC1	-1.43% (inactive)
